Here are results for five molecules from PubChem BioAssay.

Each structure is given as a SMILES string. Inconclusive results are not listed. Calls of active or inactive are those of the source.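 How the source made its calls, unless noted: active means binding below the plate cutoff, the plate median minus 3 SD, with a reading above zero; inconclusive means below the plate cutoff but reading exactly zero; inactive means the rest.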

Assay [1] is described as follows: yeast TOR pathway RPL19A-GFP modulators, primary screen, cell-based, S. cerevisiae, multiplex flow cytometry (AID 1862; in the data active means percent of DMSO control GFP below about 86%;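 further: lower values mimic rapamycin by blocking the RPL19A rise seen in DMSO cells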). Conditions: S. cerevisiae RPL19A-GFP strain, flow cytometry fluorescence, 3 h; at 10 µM; stronger effect = lower value.
Assay [2] in a line: modulators of MEP2-GFP levels in yeast, primary screen, S. cerevisiae, multiplex flow cytometry (AID 1867;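 active means GFP response, as percent of the DMSO control, above the screen-wide mean plus 3 SD, about 139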;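 further: median GFP channel fluorescence of barcode-gated MEP2-GFP cells measured by flow cytometry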). Conditions: S. cerevisiae MEP2-GFP strain, 3 h, at 10 µM, stronger effect = higher value, 100% means same as DMSO wells.
A short description of assay [3]: modulators of CIT2-GFP expression in yeast, primary screen, S. cerevisiae, GFP fusion, multiplex flow cytometry (AID 1870;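 active means percent response above a set limit, the screen-wide mean plus 3 SD, cut at about 130% in these data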;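 further: barcoded CIT2-GFP strain pooled with four other GFP strains with rapamycin as positive control; median GFP fluorescence per well over plate mean of DMSO wells so 100% = DMSO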). Conditions: 3 h, at 10 µM, stronger effect = higher value.
Assay [4] can be described thus: modulators of LAP4-GFP expression in yeast, primary screen, S. cerevisiae, multiplex flow cytometry (AID 1873;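 active means GFP signal, as percent of the solvent control, above the screen mean plus 3 SD, about 149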). As to conditions: 3 h, at 10 µM, stronger effect = higher value.
A short description of assay [5]: modulators of AGP1-GFP expression in yeast TOR pathway, primary screen, cell-based, multiplex flow cytometry, S. cerevisiae (AID 1887;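 active means GFP signal above the screen-wide mean plus 3 SD, that is over about 124.5% of the solvent control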;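 further: AGP1-GFP fusion strain of S. cerevisiae within a five-strain barcoded multiplex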). As to conditions: 3 h, at 10 µM, stronger effect = higher value.
Assay [6] is described as follows: inhibitors of CD8+ T cell-vesicle binding, pilot screen, LFA-1/ICAM-1 modulator project, MLPCN validation set, flow cytometry (AID 2523;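 active means response below a set limit, under 55% cells CD8-positive and vesicle-bound, and CD8 cells' 90th-percentile brightness under 279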;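 on vesicle binding response: mean PE anti-B7-1 fluorescence of CD8+ cells relative to row control; 100% = QL9-loaded vesicles with DMSO vehicle in the same plate row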). As to conditions: 2C mouse CD8+ T cells, at 7 µM, stronger effect = lower value; double positive events: measured here: CD8+/vesicle+ event percentage.
The target in assay [7] is Integrin beta-1 (Homo sapiens) + Integrin alpha-4 (Homo sapiens) (UniProt P13612+P05556). As to the kind of experiment: inhibition of HUTS-21 binding to VLA-4, pilot screen, VLA-4 allosteric modulator project, U937 cells, HUTS-21 mAb, flow cytometry, validation set (AID 2674;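 active means inhibition above 50%, about 3 SD of the validation set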;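 further: antibody binding induced by the VLA-4 ligand LDV present at three times its Kd; 0% = LDV ligand with antibody and no compound and 100% = antibody without LDV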). As to conditions: HUTS-21 LIBS mAb binding, at 6.7 µM, stronger effect = higher value, binding induced by LDV ligand.

Assay [8] can be described thus: superoxide lowering in aged yeast cells, pilot screen, validation compound set (AID 2706;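 active means superoxide response below 65% of plate, a cut near 3 SD across the whole screen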;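 further: yeast exposed to compound for one week at 30 degrees C before staining; 100% = mean of all compound wells on the same plate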). Conditions: S. cerevisiae aging, superoxide DHE fluorescence; at 10 µM; stronger effect = lower value.
Assay [9] concerns the target Beta-adrenergic receptor kinase 1 (Homo sapiens) (UniProt P25098). As to the kind of experiment: GRK2 binders displacing RNA aptamer, biochemical, validation, human GRK2, bead flow cytometry (AID 488806;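 active means aptamer binding inhibition above 30%, about 3 SD of noise from non-fluorescent compounds; inactive means inhibition at or below 30%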). Conditions: bead-bound GRK2, FAM-aptamer displacement, at 10 µM, stronger effect = higher value.
Assay [10] addresses Beta-2 adrenergic receptor (Homo sapiens) (UniProt P07550). The experiment in a line: beta2AR agonists driving receptor internalization, pilot screen, cell-based, FAP fluorogen, flow cytometry, validation set (AID 504459;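 active means percent response above 42, roughly 3 SD of non-fluorescent test compounds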;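 further: agonist-driven loss of surface beta2AR via internalization measured by FAP dye flow cytometry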). As to conditions: Am2.2-beta2AR cells, FAP surface receptor flow cytometry; at 10 µM; stronger effect = higher value.
The target in assay [11] is AP-2 complex subunit beta (Homo sapiens) (UniProt P63010). The experiment in a line: inhibitors of arrestin peptide binding to AP2, pilot screen, biochemical, validation set, GST-AP2 beads, flow cytometry (AID 504541;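 active means inhibition above 54%, about 3 SD of non-fluorescent compounds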;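 further: AP2 carries R879A mutation and is captured from E. coli lysate; bead-bound FITC arrestin peptide fluorescence measuring arrestin peptide binding to AP2; 0% = DMSO wells and 100% = excess unlabeled arrestin peptide control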). As to conditions: FITC arrestin peptide, at 10 µM, stronger effect = higher value, AP2 beta2 appendage fragment, R879A mutant.
A short description of assay [12]: yeast V-ATPase proton transport modulators, S. cerevisiae, pHLuorin, HTS validation (AID 504600; in the data active means response above about 15%;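 further: plate controls were DMSO for no effect and reference compound for full effect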). As to conditions: S. cerevisiae pHLuorin cytosolic pH, at 10 µM, stronger effect = higher value.
Assay [13] concerns anti-desmoglein-3 scFv antibody binding to human DSG3. As to the kind of experiment: inhibitors of anti-DSG3 scFv binding to DSG3, pilot screen, biochemical, validation compound set, bead-based, flow cytometry (AID 588368).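 Further: signal is the median channel fluorescence of bead-bound GFP antibody.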 Conditions: Protein G beads, DSG3-Fc, scFv-GFP binding, at 10 µM, stronger effect = lower value.
Assay [14] is described as follows: inhibitors of fungal efflux pumps CDR1, CDR2, MDR1, pilot screen, validation compound set, multiplex, phenotypic (AID 588506;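 active means efflux inhibition above 0.42, the validation set average plus 4 SD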;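 further: Nile Red retained in cells so higher fluorescence means more efflux inhibition; 0 = negative control wells and 1 = enniatin B 25 µM full block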). Conditions: S. cerevisiae pump-expressing triplex, Nile Red efflux flow cytometry; at 10 µM; stronger effect = higher value; the pumps come from Candida albicans.
Assay [15] concerns the target ATP-binding cassette sub-family B member 6 (Homo sapiens) (UniProt Q9NP58). The experiment in a line: ABCB6 transporter inhibitors, pilot screen, K562-ABCB6 cells, flow cytometry, validation set (AID 588550;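 active means inhibition above the screen-wide mean plus 3 SD, about 51%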;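 further: 0% = DMSO wells and 100% = benzethonium chloride 70 µM positive control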). Conditions: K562-ABCB6 porphyrin accumulation, 1 h, at 10 µM, stronger effect = higher value.
The nature of assay [16]: promoters of myeloid differentiation in arrested cells, primary screen, cell-based, GFP/MAC1 double positive, flow cytometry, validation set (AID 588685;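 active means differentiation response of at least 50%, scaled between solvent and reference control, from cells with both markers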;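 further: compound exposure lasts four days before antibody staining and flow analysis; 0% = DMSO wells and 100% = 5 µM fulvestrant positive control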). As to conditions: ER-HoxA9 marrow cells, stronger effect = higher value, normalized: vehicle 0, fulvestrant 100.

Sequence of ATP-binding cassette sub-family B member 6 (Homo sapiens) (Q9NP58 whole entry, looked up): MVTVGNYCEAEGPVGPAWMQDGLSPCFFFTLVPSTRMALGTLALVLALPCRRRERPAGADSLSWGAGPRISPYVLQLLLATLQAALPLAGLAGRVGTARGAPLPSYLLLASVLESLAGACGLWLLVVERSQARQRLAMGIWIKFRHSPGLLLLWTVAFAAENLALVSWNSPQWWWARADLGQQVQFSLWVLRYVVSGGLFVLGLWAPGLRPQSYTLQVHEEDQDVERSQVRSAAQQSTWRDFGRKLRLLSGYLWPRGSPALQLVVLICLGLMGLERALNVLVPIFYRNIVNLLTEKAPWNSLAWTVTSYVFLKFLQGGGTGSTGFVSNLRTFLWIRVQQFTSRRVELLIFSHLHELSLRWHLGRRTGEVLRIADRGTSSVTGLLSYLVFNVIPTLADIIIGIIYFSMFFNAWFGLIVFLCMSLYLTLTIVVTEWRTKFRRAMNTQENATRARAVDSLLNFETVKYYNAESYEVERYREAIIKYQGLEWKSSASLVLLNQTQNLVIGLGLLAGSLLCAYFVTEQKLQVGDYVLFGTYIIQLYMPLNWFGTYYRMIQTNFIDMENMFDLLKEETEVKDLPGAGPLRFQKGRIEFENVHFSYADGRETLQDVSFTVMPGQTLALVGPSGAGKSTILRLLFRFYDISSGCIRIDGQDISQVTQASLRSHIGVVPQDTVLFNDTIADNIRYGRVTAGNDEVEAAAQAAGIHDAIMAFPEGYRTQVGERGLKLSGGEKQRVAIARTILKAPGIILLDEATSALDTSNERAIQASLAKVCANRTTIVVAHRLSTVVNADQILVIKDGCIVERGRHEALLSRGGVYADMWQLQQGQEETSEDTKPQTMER
Sequence of Integrin beta-1 (Homo sapiens) + Integrin alpha-4 (Homo sapiens) (P05556 whole entry, looked up): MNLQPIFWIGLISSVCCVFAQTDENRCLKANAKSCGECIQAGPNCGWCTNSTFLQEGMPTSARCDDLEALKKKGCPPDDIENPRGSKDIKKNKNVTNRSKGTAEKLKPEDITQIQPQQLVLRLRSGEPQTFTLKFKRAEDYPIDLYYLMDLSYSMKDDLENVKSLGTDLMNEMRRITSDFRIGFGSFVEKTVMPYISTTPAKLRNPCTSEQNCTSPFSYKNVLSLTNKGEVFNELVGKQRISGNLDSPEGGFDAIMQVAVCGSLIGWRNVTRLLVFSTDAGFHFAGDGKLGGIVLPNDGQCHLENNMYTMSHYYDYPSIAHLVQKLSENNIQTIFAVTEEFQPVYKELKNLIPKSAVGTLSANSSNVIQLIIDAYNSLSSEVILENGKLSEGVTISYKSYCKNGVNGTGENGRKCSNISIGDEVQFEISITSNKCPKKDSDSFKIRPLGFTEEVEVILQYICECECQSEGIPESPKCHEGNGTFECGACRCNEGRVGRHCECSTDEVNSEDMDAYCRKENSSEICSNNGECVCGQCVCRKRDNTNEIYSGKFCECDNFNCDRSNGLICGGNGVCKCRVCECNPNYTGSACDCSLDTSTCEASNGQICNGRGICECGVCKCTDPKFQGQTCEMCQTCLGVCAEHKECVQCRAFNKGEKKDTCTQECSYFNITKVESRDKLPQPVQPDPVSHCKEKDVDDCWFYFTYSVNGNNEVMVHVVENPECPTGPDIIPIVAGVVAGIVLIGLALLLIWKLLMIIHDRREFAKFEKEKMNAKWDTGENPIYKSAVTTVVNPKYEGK
Sequence of Integrin beta-1 (Homo sapiens) + Integrin alpha-4 (Homo sapiens) (P13612 whole entry, looked up): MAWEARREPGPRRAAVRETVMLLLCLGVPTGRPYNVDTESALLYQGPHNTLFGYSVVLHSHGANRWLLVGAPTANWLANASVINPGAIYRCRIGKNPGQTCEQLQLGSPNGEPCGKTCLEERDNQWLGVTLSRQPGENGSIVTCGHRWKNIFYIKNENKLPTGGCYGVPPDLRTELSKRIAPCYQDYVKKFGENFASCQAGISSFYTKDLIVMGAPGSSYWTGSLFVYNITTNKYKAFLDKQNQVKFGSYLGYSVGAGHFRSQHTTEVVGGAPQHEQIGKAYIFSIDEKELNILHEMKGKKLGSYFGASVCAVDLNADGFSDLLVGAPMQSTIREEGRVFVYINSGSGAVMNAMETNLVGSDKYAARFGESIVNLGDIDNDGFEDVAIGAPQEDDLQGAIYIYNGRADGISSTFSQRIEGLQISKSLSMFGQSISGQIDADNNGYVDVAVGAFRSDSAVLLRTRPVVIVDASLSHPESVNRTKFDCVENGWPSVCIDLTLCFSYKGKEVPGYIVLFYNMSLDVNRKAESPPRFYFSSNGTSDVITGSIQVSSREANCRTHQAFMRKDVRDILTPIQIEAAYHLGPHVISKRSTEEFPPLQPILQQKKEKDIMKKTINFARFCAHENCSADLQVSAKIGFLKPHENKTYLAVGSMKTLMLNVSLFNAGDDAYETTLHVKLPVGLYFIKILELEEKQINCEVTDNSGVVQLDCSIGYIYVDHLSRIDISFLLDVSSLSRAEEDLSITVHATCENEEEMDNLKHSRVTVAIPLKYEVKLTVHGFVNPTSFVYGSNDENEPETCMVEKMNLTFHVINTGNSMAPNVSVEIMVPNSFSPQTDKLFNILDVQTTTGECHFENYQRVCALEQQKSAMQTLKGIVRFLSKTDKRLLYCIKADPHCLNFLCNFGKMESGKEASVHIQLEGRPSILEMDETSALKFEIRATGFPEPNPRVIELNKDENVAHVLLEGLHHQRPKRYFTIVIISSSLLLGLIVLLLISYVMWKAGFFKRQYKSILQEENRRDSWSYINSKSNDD
Sequence of Beta-2 adrenergic receptor (Homo sapiens) (P07550 whole entry, looked up): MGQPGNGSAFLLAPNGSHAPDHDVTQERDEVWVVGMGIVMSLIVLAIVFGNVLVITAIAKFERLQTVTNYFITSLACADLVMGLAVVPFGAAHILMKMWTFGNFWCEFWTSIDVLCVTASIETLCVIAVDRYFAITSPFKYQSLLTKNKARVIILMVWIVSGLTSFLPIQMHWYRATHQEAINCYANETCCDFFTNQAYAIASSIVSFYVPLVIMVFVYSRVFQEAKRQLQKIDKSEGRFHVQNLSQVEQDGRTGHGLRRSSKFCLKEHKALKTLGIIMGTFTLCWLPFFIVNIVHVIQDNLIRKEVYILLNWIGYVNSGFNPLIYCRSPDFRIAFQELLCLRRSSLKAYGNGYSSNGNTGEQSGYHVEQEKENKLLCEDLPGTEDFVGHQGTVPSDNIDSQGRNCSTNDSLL
Sequence of AP-2 complex subunit beta (Homo sapiens) (P63010 whole entry, looked up, the tested form may be a part, one chain of several): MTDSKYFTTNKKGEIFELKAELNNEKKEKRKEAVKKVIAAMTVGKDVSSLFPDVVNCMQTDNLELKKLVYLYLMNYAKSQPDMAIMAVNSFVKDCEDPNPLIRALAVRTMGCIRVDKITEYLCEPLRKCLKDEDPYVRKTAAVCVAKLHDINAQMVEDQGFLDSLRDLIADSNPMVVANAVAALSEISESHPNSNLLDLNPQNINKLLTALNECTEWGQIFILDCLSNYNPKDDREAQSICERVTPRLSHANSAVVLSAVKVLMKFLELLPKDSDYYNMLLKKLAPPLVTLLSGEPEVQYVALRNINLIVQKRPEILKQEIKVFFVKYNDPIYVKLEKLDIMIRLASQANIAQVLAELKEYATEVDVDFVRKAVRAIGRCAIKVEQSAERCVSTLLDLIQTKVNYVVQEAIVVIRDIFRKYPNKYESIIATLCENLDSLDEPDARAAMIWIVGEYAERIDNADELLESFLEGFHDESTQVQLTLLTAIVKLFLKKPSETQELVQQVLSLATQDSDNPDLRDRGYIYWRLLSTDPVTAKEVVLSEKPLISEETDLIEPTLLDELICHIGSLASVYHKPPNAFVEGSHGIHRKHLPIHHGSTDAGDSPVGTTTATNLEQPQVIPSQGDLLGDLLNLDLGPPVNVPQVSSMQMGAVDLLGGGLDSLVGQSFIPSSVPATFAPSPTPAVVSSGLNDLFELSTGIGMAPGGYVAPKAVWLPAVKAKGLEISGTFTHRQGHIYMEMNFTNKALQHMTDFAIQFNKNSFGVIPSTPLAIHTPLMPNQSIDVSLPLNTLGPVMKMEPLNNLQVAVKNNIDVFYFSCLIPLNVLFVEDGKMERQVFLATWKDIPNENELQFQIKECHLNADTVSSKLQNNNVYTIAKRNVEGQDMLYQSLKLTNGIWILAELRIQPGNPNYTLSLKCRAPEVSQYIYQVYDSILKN
Sequence of Beta-adrenergic receptor kinase 1 (Homo sapiens) (P25098 whole entry, looked up): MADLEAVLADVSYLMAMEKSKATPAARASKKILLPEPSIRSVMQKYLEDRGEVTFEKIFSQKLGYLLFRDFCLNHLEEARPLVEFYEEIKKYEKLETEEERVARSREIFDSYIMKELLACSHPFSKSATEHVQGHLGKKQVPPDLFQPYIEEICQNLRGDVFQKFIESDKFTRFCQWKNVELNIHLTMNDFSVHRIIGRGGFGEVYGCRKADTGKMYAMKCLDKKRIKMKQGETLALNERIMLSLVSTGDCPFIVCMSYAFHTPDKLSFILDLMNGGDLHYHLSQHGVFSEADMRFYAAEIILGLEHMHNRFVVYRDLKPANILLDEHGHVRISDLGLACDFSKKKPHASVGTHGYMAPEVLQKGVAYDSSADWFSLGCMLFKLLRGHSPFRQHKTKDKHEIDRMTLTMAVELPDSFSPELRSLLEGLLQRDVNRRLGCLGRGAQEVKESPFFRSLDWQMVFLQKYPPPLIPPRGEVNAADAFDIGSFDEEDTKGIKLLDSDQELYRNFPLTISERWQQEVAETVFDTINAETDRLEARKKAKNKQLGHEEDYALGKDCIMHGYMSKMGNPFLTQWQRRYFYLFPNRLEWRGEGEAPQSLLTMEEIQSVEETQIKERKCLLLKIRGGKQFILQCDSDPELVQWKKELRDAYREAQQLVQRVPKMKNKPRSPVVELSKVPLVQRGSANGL

Regarding `CC1(C)CC(NCc2ccccc2)CCO1` (stereo not given), the percent of DMSO control GFP in assay [1] was 103% (inactive). In addition, the GFP response vs DMSO in assay [2] was 97.6% (inactive); in assay [4], 101% (inactive). In addition, the percent response of DMSO control in [3] was 96.4% (inactive). Besides, the GFP response, % of DMSO in assay [5] was 114% (inactive). The double positive events in assay [6] was 60.6%. The vesicle binding response in [6] is 226% (inactive). For the same molecule, the inhibition in [7] is 13.4% (inactive); in [11], 60.9% (active); in assay [15], 4% (inactive). Besides, the superoxide response (% of plate) in assay [8] is 94.9% (inactive). Besides, the aptamer binding inhibition in assay [9] is 0% (inactive). In addition, the figures for the response in assay [10] and in assay [12] were -7.51% (inactive) and 5.23% (inactive), respectively. In addition, the binding (% of control) in assay [13] was 101% (inactive). In [14], the efflux inhibition (fraction of control) is 0.04 (inactive). The differentiation response in [16] is -7.94% (inactive).

For the molecule `CC[N+]1(C)CC2CCC(C)(C1)C2(C)C` (stereo not given), the percent of DMSO control GFP in assay [1] was 106% (inactive). In addition, the GFP response vs DMSO in [2] is 104% (inactive); in assay [4], 96.5% (inactive). Also, in [3], the percent response of DMSO control was 101% (inactive). Moreover, the GFP response, % of DMSO in [5] is 97.4% (inactive). In [6], the double positive events was determined as 59.7%. Moreover, in [6], the vesicle binding response is 193% (inactive). Also, the inhibition in assay [7] is 11.9% (inactive); in [11] it was 11.5% (inactive); in [15], 7% (inactive). For the same molecule, the superoxide response (% of plate) in assay [8] was 103% (inactive). In assay [9], the aptamer binding inhibition was 5% (inactive). Also, the response in assay [10] was 5% (inactive); in assay [12], -4.32% (inactive). Also, in [13], the binding (% of control) is 98% (inactive). Besides, the efflux inhibition (fraction of control) in assay [14] is -0.06 (inactive). In assay [16], the differentiation response is -21.6% (inactive).

Take `Cc1ccccc1NC(=O)c1c(C)cc(=O)oc1C`: the percent of DMSO control GFP in assay [1] was 106% (inactive). Also, the GFP response vs DMSO was 101% (inactive) in assay [2] and 84.8% (inactive) in assay [4]. The percent response of DMSO control in assay [3] is 113% (inactive). For the same molecule, the GFP response, % of DMSO in assay [5] was 99.2% (inactive). The double positive events in [6] was 67.4%. Besides, in [6], the vesicle binding response is 771% (inactive). Besides, the figures for the inhibition in assay [7], in assay [11] and in assay [15] were 5.77% (inactive), -11.4% (inactive) and -3% (inactive), respectively. In assay [8], the superoxide response (% of plate) was 83.4% (inactive). Also, in assay [9], the aptamer binding inhibition is 4% (inactive). Also, the response in assay [10] was -4.18% (inactive); in assay [12], 1.91% (inactive). Further, in [13], the binding (% of control) was 92.7% (inactive). Moreover, in assay [14], the efflux inhibition (fraction of control) was -0.2 (inactive). In [16], the differentiation response was -1.71% (inactive).

As for `COc1cc(C(=O)Nc2ccc(N(C)C)cc2)c([N+](=O)[O-])cc1OC`, the percent of DMSO control GFP in [1] was 100% (inactive). Further, the GFP response vs DMSO in [2] and in assay [4] was 104% (inactive) each time. In assay [3], the percent response of DMSO control was 101% (inactive). Moreover, in assay [5], the GFP response, % of DMSO is 98.6% (inactive). Also, in assay [6], the double positive events came to 63.5%. Further, the vesicle binding response in assay [6] was 224% (inactive). For the same molecule, the inhibition in assay [7] is -3.57% (inactive); in assay [11] it was 2.96% (inactive); in assay [15], 7% (inactive). For the same molecule, the superoxide response (% of plate) in assay [8] is 101% (inactive). Moreover, the aptamer binding inhibition in assay [9] is 4% (inactive). For the same molecule, the response in assay [10] was -1.8% (inactive); in assay [12] it was 0.28% (inactive). In addition, in [13], the binding (% of control) is 93.2% (inactive). The efflux inhibition (fraction of control) in assay [14] was -0.2 (inactive). Moreover, in assay [16], the differentiation response was 4.15% (inactive).

Take `O=C(NCc1ccc(N2CCCC2=O)cc1)c1cccc(Cl)c1`: the percent of DMSO control GFP in assay [1] is 102% (inactive). The GFP response vs DMSO in [2] is 101% (inactive); in assay [4], 105% (inactive). In addition, in [3], the percent response of DMSO control was 111% (inactive). Moreover, the GFP response, % of DMSO in assay [5] is 99.4% (inactive). The double positive events in assay [6] is 57.4%. Further, the vesicle binding response in assay [6] was 215% (inactive). Further, the figures for the inhibition in [7], in assay [11] and in [15] were -1.49% (inactive), 7.63% (inactive) and 0% (inactive), respectively. The superoxide response (% of plate) in assay [8] was 101% (inactive). For the same molecule, in [9], the aptamer binding inhibition is 1% (inactive). For the same molecule, the response was -4.33% (inactive) in assay [10] and -1.49% (inactive) in [12]. The binding (% of control) in assay [13] was 106% (inactive). Also, the efflux inhibition (fraction of control) in assay [14] was -0.14 (inactive). In addition, in assay [16], the differentiation response was -5.62% (inactive).
